The whole screen tested about 360,000 compounds, of which about 3,100 (0.86%) were called active. The sample holds actives, similar compounds and a random draw of the others, so the mix is not that of the screen.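 Rule for the calls: active = inhibition or corrected inhibition above about 18%, plus a signal ratio from 0.5 to 1.5 (limit read from the data, passing the limit was not always enough); inactive = the rest.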
Each molecule was assayed against Neuropilin-1 (Homo sapiens) (UniProt O14786) (assay: modulators of CendR peptide binding to NRP-1, primary screen, biochemical, fluorescence polarization, uHTS (AID 602438)). Conditions: FAM-RPARPAR peptide binding to NRP-1, fluorescence polarization; at 25 µM; stronger effect = higher value.
Sequence of Neuropilin-1 (Homo sapiens) (O14786 whole entry, looked up): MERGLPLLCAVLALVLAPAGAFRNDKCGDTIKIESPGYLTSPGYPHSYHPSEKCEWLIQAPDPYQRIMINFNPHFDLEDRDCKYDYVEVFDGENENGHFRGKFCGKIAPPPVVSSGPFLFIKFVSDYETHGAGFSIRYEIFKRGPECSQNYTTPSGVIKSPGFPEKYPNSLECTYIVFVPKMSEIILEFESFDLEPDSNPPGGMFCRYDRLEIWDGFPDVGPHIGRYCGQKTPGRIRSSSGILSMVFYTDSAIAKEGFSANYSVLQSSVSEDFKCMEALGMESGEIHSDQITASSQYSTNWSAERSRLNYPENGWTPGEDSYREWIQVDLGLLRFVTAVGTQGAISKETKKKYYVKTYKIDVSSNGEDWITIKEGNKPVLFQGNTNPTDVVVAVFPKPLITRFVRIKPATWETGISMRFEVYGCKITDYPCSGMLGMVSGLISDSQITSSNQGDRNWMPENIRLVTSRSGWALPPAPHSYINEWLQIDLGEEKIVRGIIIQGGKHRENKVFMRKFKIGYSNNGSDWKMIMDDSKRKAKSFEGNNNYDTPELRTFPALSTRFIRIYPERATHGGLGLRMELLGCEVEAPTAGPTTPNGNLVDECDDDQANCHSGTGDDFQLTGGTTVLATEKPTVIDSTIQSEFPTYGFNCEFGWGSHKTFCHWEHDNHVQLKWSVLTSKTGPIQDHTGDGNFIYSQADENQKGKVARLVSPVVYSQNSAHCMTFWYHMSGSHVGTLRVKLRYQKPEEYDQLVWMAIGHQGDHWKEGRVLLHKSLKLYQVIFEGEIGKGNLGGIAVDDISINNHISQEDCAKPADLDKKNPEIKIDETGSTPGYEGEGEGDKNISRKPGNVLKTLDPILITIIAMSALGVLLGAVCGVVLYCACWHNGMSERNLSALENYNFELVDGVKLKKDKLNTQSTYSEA

inhibition, active:
COc1ccc(-c2c(C)cc3oc(=O)cc(-c4ccccc4)c3c2C)cc1C=O 34.1%
CCCn1nc2cc(C(=O)NCc3ccccc3)ccc2c1OCC 27%
O=C(O)C(c1cccs1)C1(O)CCCCC1 (centres undefined) 27.7%
COc1ccccc1C(=O)COC(=O)COc1ccc(C#N)cc1 28.5%
CCOC(=O)c1csc(CCNC(=O)c2oc3c(Cl)cc(C)cc3c2C)n1 24.9%

inhibition, inactive:
O=C(CCNC(=O)c1ccccc1Cl)NN=Cc1ccco1 10.2%
COC(=O)c1cccc(NC(=O)CSc2nc(C)cc(=O)[nH]2)c1 -10.7%
O=C(/C=C/Nc1ccccc1)c1cnc(-c2ccccc2)s1 5.7%
O=C(CSc1ccc(-c2ccc(-n3cccn3)cc2)nn1)Nc1ccc([N+](=O)[O-])cc1 15.2%
COc1ccc(C)cc1Nc1n[n+](-c2ccccc2)c(-c2cccc(Cl)c2Cl)s1 9.5%
Cc1ccc2cccc([N+](=O)[O-])c2n1 -4.4%
COc1ccc(Cl)cc1-c1cc(C(=O)Nc2cc(OC)c(OC)c(OC)c2)[nH]n1 5.6%
COc1cccc(NC(=O)C2(C)CCN2C(=O)CCC2CCCC2)c1 (centres undefined) -6.9%
COC(=O)C1(C(=O)OC)C[C@H](c2ccccc2)N(Cc2ccccc2OC)[C@@H]1c1ccccc1 18.8%
C/C=C/C(=O)Nc1ccc(N2CCN(c3ccc(C(F)(F)F)cn3)CC2)nc1 6.8%
CC1(C(=O)NCc2ccc3c(c2)OCO3)CCN1C(=O)Cc1cccs1 (centres undefined) 3%
COc1ccc(CN(C)C(C)C(=O)NC2CCCc3ccccc32)cc1 (centres undefined) -9.8%
COc1ccc(C2=Nn3c(nnc3-c3ccccc3OC)SC2)cc1OC1CCCC1 2.4%
CCCCc1c(-c2ccc(Br)cc2)ncn1CCc1ccccc1OC 12.7%
COc1cccc(-n2cc3c(c2-c2ccccc2)c(=O)n(C)c(=O)n3C)c1 -0.7%
CN=C(c1ccccc1)c1c(C)cccc1C 1.9%
CCOc1ccc(CCNC(=O)CSc2cc(=O)n(C)c3ccc(Cl)cc23)cc1OCC 4.1%
CC1COc2ccccc2N1S(=O)(=O)c1ccccc1 (centres undefined) 8.8%
O=C1/C(=C/c2cccs2)CCC1C1CCCC1 (centres undefined) 2.8%

— PubChem BioAssay AID602438 (Sanford-Burnham Center for Chemical Genomics, 2012)
